HNF4A DNA FP: change in binding of human HNF4 alpha to DNA; AID 1224865; HNF4a-FITC DNA binding, fluorescence polarization, 1 h; 360,000 tested, 0.3% active; activity change, % at 10 µM; P41235; in the data active = activity change above about 30%, passing the limit was not always enough
Myeloid diff 2: myeloid differentiation induction; ER-HoxA9 myeloid progenitors, lysozyme-GFP differentiation, flow cytometry; calls only at 10 µM; 360,000 tested, 1% active;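 active = normalized GFP-positive differentiation at or above the plate's own cutoff, the solvent-only control mean plus 3 SD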;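 note: cells exposed to compound for four days before flow analysis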
Rpn11 inh: blocks the human proteasome subunit Rpn11. O00487. human 26S proteasome, Ub4-pepOG fluorescence polarization; 20S core pre-blocked with epoxomicin. inhibition, % at 20 µM. 360,000 tested, 0.59% active. AID 588493;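 active = inhibition at 20 µM, scaled to each plate's controls, above about 33%, limit read from the data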
Target sequence (O00487 whole entry, looked up): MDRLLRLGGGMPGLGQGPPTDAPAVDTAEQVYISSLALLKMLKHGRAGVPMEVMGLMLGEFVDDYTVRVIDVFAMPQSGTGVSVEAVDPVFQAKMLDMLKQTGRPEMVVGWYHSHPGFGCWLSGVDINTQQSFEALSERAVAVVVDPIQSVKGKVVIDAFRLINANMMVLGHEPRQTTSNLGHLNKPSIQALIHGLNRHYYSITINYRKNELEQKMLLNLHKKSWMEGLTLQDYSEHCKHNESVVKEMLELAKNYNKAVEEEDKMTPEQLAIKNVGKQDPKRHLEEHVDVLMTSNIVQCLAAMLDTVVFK
TPT1 inhibitor: blocks Candida albicans tRNA 2'-phosphotransferase; recombinant caTPT1, FP RNA substrate dephosphorylation; AID 1962; inhibition, % at 5 µM; 300,000 tested, 0.81% active;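 active = inhibition above the mean of all tested compounds plus 3 SD, set per screening campaign, cut at about 24% in these data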
Large screens that a line does not name were inactive; ! = a repeat was not active. Compounds with a hit are over-represented: about 2.1% of the library has one in this group of screens.

C/C(=N\OCC(=O)Nc1c(C)cc(C)cc1C)c1ccc2c(c1)OCCO2	none
Cc1ccc(Sc2ncccc2C(N)=O)cc1	none
C#CCOCCOCCOCCNc1nc(N2CCN(C(=O)CCCCCCCCCCNC(=O)[C@H]([C@@H](C)CC)n3cc(CCCCN=C(N)N)nn3)CC2)nc(N2CCN(C(=O)CCCCCCCCCCNC(=O)[C@H]([C@@H](C)CC)n3cc(CCCCN=C(N)N)nn3)CC2)n1	none (no result: HNF4A DNA FP, Myeloid diff 2, Rpn11 inh)
N#Cc1cc2ccccc2nc1SCC(=O)Nc1ccccc1N1CCOCC1	none
Cn1c(N)c(C(=O)COC(=O)CC(NC(=O)c2ccccc2Cl)c2ccccc2)c(=O)n(C)c1=O (configuration not stated)	none
CCOC(=O)N1CCN(C(=O)CN(C2CCCCC2)S(=O)(=O)c2ccc(F)cc2)CC1	none
Cc1cccn2c(=O)c(C=O)c(NCc3ccccc3)nc12	Myeloid diff 2 active
Nc1nc(N)c2nc(-c3ccccc3)c(N)nc2n1	Myeloid diff 2 active
CC(NC(=O)/C(C#N)=C/c1ccc(C(=O)O)cc1)c1ccccc1 (configuration not stated)	none
COc1cc(NC(=O)CN2c3ccccc3CC2C)cc(OC)c1OC (configuration not stated)	none
O=C1NC[C@@H](CCCCN2CCN(CCC3CCCCC3)C(=O)C2=O)N(Cc2ccccc2)C1=O	none (no result: Rpn11 inh, TPT1 inhibitor)
CN1CCN(C(=O)c2ccc3c(c2)NC(=O)/C(=C/c2ccccc2)S3)CC1	none
O=C(N/N=C/c1ccccc1Br)c1ccc(CSc2cccc3cccnc23)cc1	none
Cc1ccc(C(=O)Nc2cccc(C(F)(F)F)c2)cc1Nc1cncnc1	Myeloid diff 2 active!
O=C(c1cnc(Cc2c[nH]c3ccccc23)c(I)c1)N1CCCCC1	none (no result: TPT1 inhibitor)
Cc1ccc(C)c(S(=O)(=O)N2CCCCC2CCNC(=O)C(=O)NCc2cccnc2)c1 (configuration not stated)	none
O=C(NCC1CCCO1)c1ccc(CSCc2cccc(F)c2)o1 (configuration not stated)	none
c1ccc2c(CN3CCSCC3)cccc2c1	none
C[C@@H]1CN([C@@H](C)CO)C(=O)c2cc(-c3ccccc3F)cnc2O[C@H]1CN(C)Cc1cccc(F)c1	none (no result: TPT1 inhibitor)
CN(Cc1c(F)cccc1Cl)C(=O)c1ccc(NS(=O)(=O)c2ccc3[nH]c(=O)[nH]c3c2)cc1	none
COC(=O)[C@]1(Cc2ccccc2)N[C@H](CN(C)C(=O)C2CCCCC2)[C@@H]2C(=O)N(C)C(=O)[C@@H]21	none (no result: TPT1 inhibitor)
CC/C(C)=C1/NC(=O)NC1=O	none (no result: TPT1 inhibitor)
Nc1ccc(-c2c3ccc(=O)cc-3oc3cc(O)ccc23)c(C(=O)O)c1	Myeloid diff 2 active (no result: TPT1 inhibitor)
CSCCC(NS(=O)(=O)c1ccc2ccccc2c1)C(=O)OCC(=O)c1ccc(C(C)C)cc1 (configuration not stated)	Myeloid diff 2 active
COc1cc(NC(=O)c2ccc(N)nc2)cc(C(=O)Nc2cccc(C(F)(F)F)c2)c1	Myeloid diff 2 active!
CCN1CC=C2C(C#N)=C(N)C(C#N)(C#N)C(c3cc(Cl)ccc3Cl)C2C1 (configuration not stated)	Myeloid diff 2 active
COC(=O)[C@@]1(Cc2ccc(OC)cc2)[C@@H]2C(=CC(=O)[C@H]2CC(=O)C(=O)N2CCCC2)CN1C(=O)c1ccccc1	Myeloid diff 2 active
CC(C)(C)SCCNC(=O)CN(c1ccccc1)S(=O)(=O)c1ccccc1	none
CN(Cc1ccccc1)Cc1nc2c([nH]1)c(=O)n(C)c(=O)n2C	Myeloid diff 2 active
CC1CC(C)CN(S(=O)(=O)c2ccc(C(=O)N3CCCC3)cc2)C1 (configuration not stated)	Myeloid diff 2 active
Cn1c(=O)c(C(=O)NNC(=O)c2ccccc2F)c(O)c2ccccc21	Myeloid diff 2 active
Cc1ccccc1C(=O)N1CCC(C(=O)Nc2ccc(S(=O)(=O)N3CCCC3)cc2)CC1	Myeloid diff 2 active
CCOC(=O)Cc1nn(Cc2nc(-c3ccc(C#N)cc3)cs2)c(=O)c2ccccc12	none
CCOc1ccc(NC(=S)NC(=O)/C=C/c2ccco2)cc1	none
CCCS(=O)(=O)NC(=O)C1(C)CCN(C(=O)c2cncc(Br)c2)C1 (configuration not stated)	none (no result: TPT1 inhibitor)
CCOC(=O)N1CCN(C(=O)CN(C2CCCCC2)S(=O)(=O)c2ccc(Cl)cc2)CC1	Myeloid diff 2 active
CCOc1ccc(N2CC(C(=O)OC)CC2=O)cc1 (configuration not stated)	HNF4A DNA FP 50
COc1cccc(CN(C)C(=O)CSC(C)C(=O)Nc2cc(C)on2)c1OC (configuration not stated)	none
COc1cccc(/C(O)=C/c2nc3ccc(C(=O)NCCc4cccc(C)c4)cc3[nH]c2=O)c1	Myeloid diff 2 active
COC(=O)c1cc2ccccc2c(-c2c(OC)c(C(=O)OC)cc3ccccc23)c1OC	Myeloid diff 2 active
COc1ccc(-c2cc(C#N)nc(N3CCNCC3)n2)cc1	HNF4A DNA FP 43.1

Assay outcomes (PubChem BioAssay)
